Screens as filed in PubChem BioAssay.
This is a sample that favours compounds with a hit; in the whole collection about 4.1% have one here.
hgDAF12 agonist = activates the H. glycines DAF-12 receptor ligand-binding domain | HEK293 GAL4-hgDAF12 UAS-luciferase reporter, agonist luminescence; normalized to butyrate control | activation, % at 6.8 µM | hit rate 1.8% among 370,000 | AID 687014;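 active = activation above a cutoff set at the mean of all screened compounds plus 3 SD, cut at about 10% in these data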
ssDAF12 agonist = S. stercoralis DAF-12 activation, primary screen. activation, % at 6.8 µM. AID 652126. hit rate 1% among 370,000. HEK293 ssDAF-12/GRIP1 lit1-tk-luc reporter, luminescence; % of 3 µM dafachronic acid response;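 active = activation above the mean over all tested compounds plus 3 SD, cut at about 0.9% in these data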
hcDAF12 agonist = H. contortus DAF-12 activation, primary screen. HEK293 hcDAF-12 lit1-tk-luc reporter, luminescence; 0% DMSO, 100% Δ7-dafachronic acid. activation, % at 6.8 µM. hit rate 1.4% among 370,000;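 active = activation above the mean of all tested compounds plus 3 SD, cut at about 5.5% in these data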
DAX1 inh-1 = inhibits human nuclear receptor DAX1. HEK293 Gal4-DAX1 luciferase reporter, luminescence. AID 504766. hit rate 0.99% among 340,000. P51843. inhibition, % at 6.75 µM;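 active = inhibition above the mean over all tested compounds plus 3 SD, cut at about 4.2% in these data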;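 also: inhibition shows as a rise in luminescence from relieved DAX1 repression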
DAX1 inh-2 = inhibitors of DAX1 repression of SF-1 activated StAR promoter. HEK293T StAR-luciferase reporter, SF-1/DAX-1 repression relief. inhibition, % at 6.8 µM. hit rate 1.1% among 370,000;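 active = inhibition above the mean over all tested compounds plus 3 SD, cut at about 3.6% in these data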;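 also: higher inhibition means more luminescence from relief of DAX-1 repression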
DAX1 inh confirm = NR0B1 (human) inhibition, confirmation; inhibition, % at 6.8 µM; hit rate 87% among 2,400; HEK293T StAR-promoter luciferase reporter, SF-1/DAX-1 repression; shares compounds with DAX1 inh-2;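 active = inhibition above the average of every tested compound plus 3 SD, cut at about 3.8% in these data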;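 also: active compounds raise luminescence by relieving repression of the StAR reporter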
SF1 AF2mut Luc = counter-screen for DAX1 inhibitors: nonselective inhibitors with SF-1 AF2 mutant; shares compounds with DAX1 inh-2; HEK293 StAR-luciferase, luminescence; inhibition, % at 6.8 µM; hit rate 78% among 2,400; AID 652136;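 active = inhibition above the mean of all tested compounds plus 3 SD, cut at about 3% in these data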
LXRb hcDAF ctr = LXR-beta agonism as hcDAF-12 counter-screen; shares compounds with hcDAF12 agonist; HEK293 Gal4-LXR tk-luc reporter, luminescence, 24 h; normalized: DMSO 0%, positive control 100%; activation, % at 6.8 µM; 3,400 tested, under 10 active; AID 743027;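 active = mean percent activation of the reporter above a cutoff set as the average over tested compounds plus their standard deviation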
Target sequence (P55055 whole entry, looked up, the tested form may be a part): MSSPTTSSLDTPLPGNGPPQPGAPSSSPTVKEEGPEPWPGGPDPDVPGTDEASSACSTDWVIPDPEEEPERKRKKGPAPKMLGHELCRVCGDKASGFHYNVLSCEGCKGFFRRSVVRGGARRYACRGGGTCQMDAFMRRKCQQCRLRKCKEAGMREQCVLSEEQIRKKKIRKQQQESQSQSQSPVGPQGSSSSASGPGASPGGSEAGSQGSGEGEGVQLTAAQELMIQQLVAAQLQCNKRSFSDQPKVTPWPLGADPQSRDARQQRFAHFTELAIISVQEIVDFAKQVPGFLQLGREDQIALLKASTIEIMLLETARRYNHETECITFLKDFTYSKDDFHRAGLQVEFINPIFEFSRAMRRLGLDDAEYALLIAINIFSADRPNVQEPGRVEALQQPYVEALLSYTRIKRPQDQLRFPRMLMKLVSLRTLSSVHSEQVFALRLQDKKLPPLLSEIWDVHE
hcDAF12 ag = hcDAF-12 agonism, confirmation assay. hit rate 61% among 3,400. AID 743032. HEK293 hcDAF-12 lit1-tk-luc reporter, luminescence; % of Δ7-dafachronic acid response. shares compounds with hcDAF12 agonist. activation, % at 6.8 µM;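 active = mean activation across triplicate tests above the threshold derived from the earlier primary screen, cut at about 5.5% in these data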
hgDAF12 conf = confirmation of H. glycines DAF-12 agonists; shares compounds with hgDAF12 agonist; HEK293 GAL4-hgDAF12 luciferase reporter, agonist mode; percent of butyrate response; activation, % at 6.8 µM; hit rate 80% among 3,300;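 active = mean activation over triplicate wells above the hit cutoff derived from the earlier primary screen, cut at about 11% in these data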
LXRb DAF12 ctr = LXR-beta agonism as DAF-12 counter-screen. shares compounds with hgDAF12 agonist. activation, % at 6.8 µM. HEK293 Gal4-LXR luciferase reporter, 24 h. 3,300 tested, under 10 active. AID 743051;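 active = mean activation of the triplicate above a set limit carried over from the primary screen, none filed active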
A number is an active result; – = inactive; · = no result given.

SMILES	hgDAF12 agonist	ssDAF12 agonist	hcDAF12 agonist	DAX1 inh-1	DAX1 inh-2	DAX1 inh confirm	SF1 AF2mut Luc	LXRb hcDAF ctr	hcDAF12 ag	hgDAF12 conf	LXRb DAF12 ctr
Cc1cc2nc(N3C(=O)CNC3=S)sc2cc1C	17.2	1.0	–	–	6.7	14.3	7.0	·	·	13.0	–
CC(=O)/C=C1\OCc2cc(OCc3ccccc3)ccc21	–	–	–	·	–	·	·	·	·	·	·
CC(C)C[C@H](NC1(C(=O)NC2CCCCC2)CCC1)C(=O)NCC(c1ccccc1)c1ccccc1	–	–	–	·	·	·	·	·	·	·	·
O=C(NCCc1ccccc1)c1cnc2ccccn2c1=O	14	–	–	–	5.2	13	5.7	·	·	13	–
O=C1C(=Cc2ccc(Cl)cc2)CCc2ccccc21	14.7	–	–	·	7.4	7.4	3.3	·	·	–	–
COc1ccc(-c2csc(N3C(=O)CNC3=S)n2)cc1	17	1.1	8.2	–	5.5	14	6.6	–	8.8	16	–
O=C(CSc1nnc(COc2ccc(Cl)cc2)n1Cc1ccco1)Nc1ccc(OCc2ccccc2)cc1	–	–	–	·	–	·	·	·	·	·	·
CC(C)c1ccc(NC(=O)Nc2nc(C(C)N)cs2)cc1 (configuration not stated)	–	–	–	·	–	·	·	·	·	·	·
COc1ccc(-c2cc3nc(C)cc(N)n3n2)cc1	19.5	2.4	14.9	–	5.4	18.4	8.9	–	12.8	19.2	–
Cc1ccc(NC(=O)c2ccccn2)c(Br)c1	19	3.1	9.9	6.4	8.5	15	12	–	7.9	18	–
Cc1cnc(-c2nnc(N(C)C(=O)c3cccnc3)s2)cn1	–	–	–	–	–	·	·	·	·	·	·
COC(=O)CCCn1cc(CN2CC(N3CCN(CCN(C)C)CC3)CS2(=O)=O)nn1 (configuration not stated)	–	–	–	·	–	·	·	·	·	·	·
Cc1oc2cc3oc(=O)c(CCC(=O)NCCCN4CCCC4=O)c(C)c3cc2c1C	–	–	–	–	–	·	·	·	·	·	·
O=c1c2c(nc3cc(-c4ccccc4Cl)[nH]n13)CCS2	16	1.5	–	–	5.6	3.9	3.4	·	·	12	–
CN(C)c1ccc(-c2csc(C(O)c3ccccc3)n2)cc1 (configuration not stated)	14	–	–	·	6.4	9.5	8.6	·	·	19	–
Cn1c(N=NC(=O)c2ccccc2)c(O)c2ccccc21	21	2.1	13	–	5.8	15	5.7	–	5.9	16	–
CN1OC[C@@H]2CN(Cc3ccc(Cl)cc3)[C@H](c3cccc(Br)c3)C[C@@H]21	–	–	–	–	–	·	·	·	·	·	·
COc1ccc(C(=O)/C=C/Nc2cccc(O)c2)cc1	18.6	1.2	8.2	–	6.0	13.9	8.1	–	12.1	26.7	–
Cc1cc(CNC(=O)c2cc(COc3ccc(F)c(F)c3)on2)nn1C	15	–	5.7	–	6.4	7.4	3.8	·	·	14	–
c1ccc(CNc2ncnc3c2cnn3-c2ccccc2)cc1	–	–	–	–	–	·	·	·	·	·	·
O=C(N/N=C\c1c(O)ccc2ccccc12)c1ccc(O)cc1	–	–	–	–	–	·	·	·	·	·	·
